Reference: PubChem BioAssay

Each compound was assayed on Sam68 (KHDRBS1) (assay: Sam68 small-molecule binders, primary screen, biochemical, small-molecule microarray, 635 nm fluorescence (AID 1125;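 further: score merges 667 nm channel intensity with signal to noise over triplicate slides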)). Conditions: small-molecule microarray binding, higher = more signal.

Row | Structure (SMILES) | composite z-score
1 | O=C1O[C@@H](c2ccccc2)[C@@H](c2ccccc2)N2[C@@H](c3ccc(OCCO)cc3)[C@]3(C(=O)Nc4ccc(C#CC5=CCCCC5)cc43)[C@@H](C(=O)N3CCCCCCC3)[C@H]12 | 1.28
2 | CN1C(=O)C2C=CC(C(O)c3ccccc3)N(N3CCCCC3)C2C1=O (stereo not given) | 1.02
3 | C[C@H]1C2[C@H](Cc3ccccc3)NC(=O)[C@]23C(=O)NCC(=O)N2CCC[C@H]2C(=O)NC/C=C/CCC/C=C/C3[C@@H]2O[C@]12C (stereo not given in full) | -1.51
4 | NC(=O)NCC#Cc1ccc2c(c1)[C@]1(C(=O)N2)[C@H](C(=O)O)[C@H]2C(=O)O[C@H](c3ccccc3)[C@H](c3ccccc3)N2[C@@H]1c1ccc(O)cc1 | 0.102
5 | O=C(O)C1N=C(c2ccc(OCCCO)cc2)N(c2ccccc2)O1 (stereo not given) | 1.3
6 | CN(C)CCCCCCNC(=O)[C@@H]1C[C@@H]2C(=O)N[C@@H](CCCC[N+](C)(C)C)C(=O)N2[C@@H]1c1ccc(O)cc1 | 0.794
7 | O=C1OCC=C[C@H]2OC34C=CCN(CCN5CCOCC5)C(=O)[C@H]3N(CCO)C(=O)[C@@H]4[C@@H]12 (stereo not given in full) | 0.457
8 | CS(=O)(=O)CCOC(=O)C1=CC(CCCO)=CC(C2CC2)N(Cc2cc3c(cc2Br)OCO3)C=C1C(=O)OCCS(C)(=O)=O (stereo not given) | 0.531
9 | CCCC=C(CCC)[C@@H](NS(=O)(=O)c1ccc(Cl)cc1)c1ccc(C(=O)OC)cc1 | 0.674
10 | [N-]=[N+]=Nc1ccccc1C[C@@]1(C(=O)N2CCCCC2)N=C(c2ccc(OCCCO)cc2)O[C@@H]1c1ccccc1N=[N+]=[N-] | 1.32
11 | O=C1O[C@H](c2ccccc2)[C@H](c2ccccc2)N2[C@H]1[C@@H](C(=O)NC[C@H](O)c1ccccc1)[C@]1(C(=O)Nc3ccc(C#CC4=CCCCC4)cc31)[C@H]2c1ccccc1OCCO | 1.32
12 | C=CCC(OC(C)=O)[C@@H]1[C@@H](N(Cc2cc3ccccc3o2)C(=O)Cc2ccc(OC)cc2)c2cc(OCCCO)ccc2N1C(=O)c1ccc2ccccc2c1 (stereo not given in full) | -0.427
13 | O=C1[C@H]2C=C(I)[C@H](C[C@@H]2OCCCCO)[C@@]12CO2 | 0.579
14 | [N-]=[N+]=Nc1ccccc1C[C@]1(C(=O)NCC(O)CO)N=C(c2ccc(OCCCO)cc2)O[C@H]1c1ccccc1 (stereo not given in full) | 1.09
15 | O=C1O[C@H](c2ccccc2)[C@H](c2ccccc2)N2[C@H]1[C@@H](C(=O)NC[C@H](O)c1ccccc1)[C@]1(C(=O)Nc3ccccc31)[C@H]2c1ccc(O)cc1 | 0.959
16 | CCN(CC)c1ccc(N2CC=CC34O[C@@H]5C=CCOC(=O)[C@@H]5[C@H]3C(=O)N(CCCCCCO)[C@@H]4C2=O)cc1 (stereo not given in full) | 0.0127
17 | CC1CC/C=C\[C@H]2OC34C=CCN(c5ccc6ccccc6c5)C(=O)[C@H]3N(CCO)C(=O)[C@@H]4C2C(=O)O1 (stereo not given in full) | 0.0573
18 | CC=CC(O)C1C=CC2C(=O)N(C)C(=O)C2N1N(c1ccccc1)c1ccccc1 (stereo not given) | -0.113
19 | CCOC(=O)C1=CCC(c2ccc(F)cc2)N(S(=O)(=O)c2ccc(C)cc2)C1 (stereo not given) | 0.376
20 | O=C1C2C=CC(C(O)C=Cc3ccc([N+](=O)[O-])cc3)N(Nc3ccccc3F)C2C(=O)N1c1ccccc1 (stereo not given) | 1.3
21 | C=CCN1Cc2ccccc2[C@@H]2OC(c3ccc(OCCCO)cc3)=N[C@]2(CCS(=O)(=O)c2ccccc2)C1=O | 1.3
22 | O=C(CS)NCCCCCNC(=O)[C@H]1C[C@H]2C(=O)NCC(=O)N2[C@H]1c1ccc(O)cc1 | -1.3
23 | [N-]=[N+]=NCc1ccccc1[C@@H]1OC(c2ccc(OCCCO)cc2)=N[C@]1(CCS(=O)(=O)c1ccccc1)C(N)=O | 1.28
24 | C=CCN1C(=O)[C@]2(Cc3ccccc3)N=C(c3ccc(OCCCO)cc3)O[C@@H]2c2ccccc21 | 1.3
25 | O=C1OCCC/C=C\[C@H]2OC34C=CCN(c5ccc6ccccc6c5)C(=O)[C@H]3N(CCCCCO)C(=O)[C@@H]4C12 (stereo not given in full) | -1.63
26 | CCOc1cc(C(O)C2C=CC3C(=O)N(c4ccccc4)C(=O)C3N2Nc2ccc(C(C)C)cc2)ccc1O (stereo not given) | 1.29
27 | [N-]=[N+]=Nc1ccccc1C[C@]1(C(=O)N2CCCCC2)COC(c2ccc(OCCCO)cc2)=N1 | 1.28
28 | C=C(C(=O)CC[C@H](OC(C)=O)c1ccccc1OCCO)C(C)C | -0.4
29 | Cc1ccc(S[C@]2(C(=O)O)CC(=O)N(C(C)C)[C@@H]2c2ccc(CO)cc2)cc1 | 0.462
30 | CN(C)C(=O)[C@]1(Cc2ccccc2)N=C(c2ccc(OCCCO)cc2)O[C@@H]1c1ccccc1N=[N+]=[N-] | 1.32
